High-throughput results: PubChem, several laboratories
A selection: hits, their analogues and other compounds. The true share with any hit is near 5.6%.
Cardio protect: modulators protecting cardiomyocytes from myocardial damage. H9c2 cardiomyocytes, H2O2 injury protection, ATPLite, 2 h. protection from H2O2 cell death, % at 20 µM. hit rate 0.63% among 360,000;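 active = compounds giving at least 50% protection of heart cells from peroxide-induced death in the single-dose screen, raw or plate-pattern-corrected value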;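 note: 0% = DMSO wells with peroxide and 100% = DMSO wells without peroxide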
ALR H2O2 inh: human ALR oxidase inhibition via reduced H2O2. hit rate 3.8% among 290,000. inhibition, % (no concentration beside the values). P55789. purified ALR, DTT oxidation, H2O2 HRP-luminol luminescence. AID 485317;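 active = mean replicate inhibition above about 79%, with every replicate also reaching it, limit read from the data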
Target sequence (P55789 whole entry, looked up): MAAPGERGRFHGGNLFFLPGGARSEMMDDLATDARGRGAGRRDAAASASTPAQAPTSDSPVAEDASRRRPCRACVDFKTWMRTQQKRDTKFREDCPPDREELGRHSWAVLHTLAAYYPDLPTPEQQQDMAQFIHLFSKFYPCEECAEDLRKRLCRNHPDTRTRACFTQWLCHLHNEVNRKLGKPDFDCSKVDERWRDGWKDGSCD
PHOSPHO1 inh: blocks human PHOSPHO1 phosphatase activity; Q8TCT1; recombinant PHOSPHO1, absorbance phosphatase assay; inhibition, % at 13.3 µM; hit rate 1.1% among 290,000; in the data active = inhibition above about 60%
Target sequence (Q8TCT1 whole entry, looked up): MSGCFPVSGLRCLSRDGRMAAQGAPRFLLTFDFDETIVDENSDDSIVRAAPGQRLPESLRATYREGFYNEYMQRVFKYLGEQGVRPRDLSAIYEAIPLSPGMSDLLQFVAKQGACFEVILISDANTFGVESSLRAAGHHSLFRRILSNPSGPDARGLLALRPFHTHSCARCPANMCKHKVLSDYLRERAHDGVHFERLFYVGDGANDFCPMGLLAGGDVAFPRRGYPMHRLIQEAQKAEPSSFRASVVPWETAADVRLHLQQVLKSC
PfM18AAP inh-1: blocks P. falciparum M18 aspartyl aminopeptidase | recombinant PfM18AAP, H-Glu-NHMec fluorogenic cleavage | AID 1822 | inhibition, % at 7.35 µM | hit rate 1.2% among 290,000;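 active = inhibition above the campaign mean inhibition over all tested compounds plus 3 SD, cut at about 28% in these data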;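 note: 0% = plate median of test compound wells and 100% = 2 mM ZnCl2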
PfG6PD inh: PfG6PD (Plasmodium falciparum) enzyme inhibition; PfGluPho enzyme, NADPH resazurin-diaphorase fluorescence; inhibition, % at 20 µM; hit rate 0.78% among 350,000; AID 504690;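 active = inhibition reaching at least a set limit at 20 µM in the primary screen, cut at about 59% in these data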;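 note: 0% = DMSO wells with substrate and 100% = DMSO wells lacking glucose-6-phosphate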
PfM18AAP inh-2: PfM18AAP inhibition, confirmation; shares compounds with PfM18AAP inh-1; recombinant PfM18AAP, H-Glu-NHMec fluorogenic cleavage; inhibition, % at 7.35 µM; hit rate 28% among 2,400;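 active = mean inhibition over replicate wells above the hit cutoff set for the earlier primary screen, cut at about 29% in these data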;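 note: 0% = median of test compound wells and 100% = 2 mM ZnCl2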
CTSL1 confirm: counter-screen for PFM18AAP inhibitors: confirmation of human cathepsin L inhibitors. shares compounds with PfM18AAP inh-1. purified cathepsin L1, Z-Leu-Arg-MCA fluorescence. inhibition, % at 5.96 µM. 2,400 tested, under 10 active;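 active = average inhibition across replicates above the hit cutoff set in the earlier primary screen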;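 note: 0% = median of test compound wells and 100% = Z-Phe-Ala-diazomethylketone 1 µM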
The depositor's hits bear a star; ? = inconclusive; nt = not tested or not shown.

SMILES | Cardio protect | ALR H2O2 inh | PHOSPHO1 inh | PfM18AAP inh-1 | PfG6PD inh | PfM18AAP inh-2 | CTSL1 confirm
O=C(NNc1cc(C(F)(F)F)ccc1Cl)c1ccc(=O)[nH]c1 | -5 | -6 | -10 | 44* | 40 | 19 | 2
O=C(CNC(=O)c1cccs1)OCC(=O)c1ccc(Cl)cc1 | 1 | -9 | 4 | 0 | 7 | nt | nt
O=C(O)c1cccc(-c2ccc(/C=N/n3cnnc3)o2)c1 | -2 | -10 | 30 | 32* | 11 | -12 | 7
O=C(CCS(=O)(=O)c1ccccc1)OCc1ccc([N+](=O)[O-])cc1 | 2 | -3 | -24 | -1 | -8 | nt | nt
CC1=C(C(=O)N2CCCCCC2)CC(CC(=O)NC2CCCCC2)C(=O)N1Cc1ccc(C(C)(C)C)cc1 (stereo not given) | 5 | nt | nt | nt | nt | nt | nt
Cc1ccc2nc3c(c(Nc4ccc(O)cc4)c2c1)CCC3 | -10 | ? | 30 | 33* | 19 | 10 | -1
Cc1ccc(C2=C(O)c3ccccc3C(=O)C2=O)cc1 | -7 | -12 | 35 | -1 | 18 | nt | nt
O=C(NNC(=O)c1cc(Cl)ccc1O)c1cccs1 | 1 | nt | 0 | 35* | -22 | -5 | -3
S=C(Nc1cc(Cl)ccc1Cl)Nn1cnnc1 | -2 | nt | 13 | 81* | 54 | 77* | 6
NNc1nc2c(-c3cccc(C(F)(F)F)c3)nnn2c2ccccc12 | 0 | -22 | -3 | 35* | 28 | -106 | -6
Cc1cc(C)c2nc(-c3ccccn3)cc(C(=O)N3CCCC3)c2c1 | 10 | -8 | 22 | 6 | 7 | nt | nt
CCC(=O)NNc1nc2c(C)c(C)ccc2s1 | 6 | 2 | -53 | 37* | 30 | 9 | -2
CC1=C(C(=O)NC2CCCc3c2cnn3-c2cccc(C)c2C)OCCO1 (stereo not given) | -13 | 22 | 27 | 0 | -5 | nt | nt
Cc1nn(CC(=O)N2CCC(C(N)=O)CC2)c(=O)c2nn(-c3ccccc3)c(C)c12 | -1 | 3 | 42 | -11 | 0 | nt | nt
COc1ccc(CC(=O)N/N=C/c2sccc2C)cc1 | -3 | 1 | -11 | 0 | -4 | nt | nt
COc1cccc(CN(C)Cc2c(O)ccc3ccccc23)c1 | -1 | nt | -72 | 27 | 9 | nt | nt
CCC(=O)Nc1ccc(NC(=O)c2cccc3c(Br)cccc23)cc1 | 2 | -8 | -1 | 45* | -22 | -30 | 1
CN(C)/C=C(\C#N)C(=O)N/N=C/c1ccc(F)cc1 | -4 | 13 | 4 | 0 | 9 | nt | nt
O=C1CSC(c2ccccn2)N1c1ccccc1F (stereo not given) | -2 | nt | -16 | 3 | 4 | nt | nt
Cc1cc(C)c2nc(NNC(=O)c3ccc(S(=O)(=O)N4CCCCC4)cc3)sc2c1 | 38 | 6 | -4 | 36* | 36 | -22 | 3
O=C(Nn1cnnc1)c1ccccc1CCc1ccccc1 | 0 | 3 | 16 | 42* | -18 | 35* | -1
O=C(O)CC1CCC(=C(Cl)Cl)C1 (stereo not given) | -16 | 5 | -2 | 64* | 13 | -25 | 3
NC(CSC1(c2ccc(Cl)cc2)c2ccccc2-c2ccccc21)C(=O)O (stereo not given) | -7 | nt | nt | nt | 44 | nt | nt
CCC1CCCCN1C(=O)COC(=O)c1cc(C)nc2ccccc12 (stereo not given) | 2 | -6 | nt | nt | 1 | nt | nt
Cc1ccc(-c2nc(CS(=O)CC(=O)NCc3ccc(Cl)cc3)c(C)o2)cc1 (stereo not given) | -14 | 54 | 10 | 7 | -4 | nt | nt
SMILES | Cardio protect | ALR H2O2 inh | PHOSPHO1 inh | PfM18AAP inh-1 | PfG6PD inh | PfM18AAP inh-2 | CTSL1 confirm
O=C1CC(Nc2ccccc2)C(=O)N1c1ccc(N2CCOCC2)cc1 (stereo not given) | 6 | -9 | -11 | 2 | -1 | nt | nt
N#C/C(=C\c1ccc(-c2cccc(C(F)(F)F)c2)o1)C(=O)Nn1cnnc1 | 2 | 7 | -25 | 33* | -16 | 16 | 8
COc1ccc(Nc2nc3cc(-c4ccccc4C)sc3c(=O)n2C)cc1OC | 9 | nt | nt | nt | nt | nt | nt
Clc1cccc(-c2nn3c(-c4ccncc4)nnc3s2)c1 | nt | nt | 10 | nt | nt | nt | nt
CCOC(=O)CNC(=S)n1ncnc1N | 0 | 2 | 46 | 58* | 15 | -14 | 2
CCCCC(=O)NC(=S)NNC(=O)c1ccc(Cl)cc1Cl | 6 | nt | 13 | 8 | 13 | nt | nt
O=C(O)CSc1ncn[nH]1 | 16 | -2 | -8 | 86* | -3 | 98* | -1
CC(C)(C)S(=O)N1Cc2ccc(CO)cc2[C@@H]1CCO (stereo not given in full) | 8 | nt | nt | nt | -3 | nt | nt
